A selection follows.
aSyn 5UTR act – Activators via SNCA 5'UTR binding, MLPCN; alpha-synuclein 5'UTR reporter, activators screen; 7.1% of 300,000 active; activity score, % (tested at 7.5 µM), hits read low; in the data active = activity score below about -60%
Large screens that a line does not name were inactive.

N#CC1=C(SCC(=O)Nc2ccccc2)NC(=O)CC1c1ccc(O)cc1 (stereo not drawn)	aSyn 5UTR act -128
C=CCn1c(SCc2ccc(OC)cc2)nnc1-c1cccnc1	aSyn 5UTR act -117
CCc1cc2cc(C(=O)Nc3ccccc3F)sc2s1	aSyn 5UTR act -134
COc1ccc(N/N=C(/N=Nc2nc(C)cc(=O)[nH]2)c2ccccc2)cc1	none
O=C(Nc1ccc(-c2nnn(CC(=O)N3CCN(C(=O)c4ccco4)CC3)n2)cc1)c1ccccc1F	aSyn 5UTR act -71
Cc1[nH]n(C(N)=S)c(=O)c1N=Nc1ccc2ccccc2c1	aSyn 5UTR act -146.7
CCOC(=O)Nc1ccc2nc(N3CCCCCC3)sc2c1	aSyn 5UTR act -313.0
CCCNC(=O)c1cc(-c2ccc(OC)cc2)on1	aSyn 5UTR act -159.5
Cc1cnn(-c2cc(Oc3ccccc3)ncn2)c1	aSyn 5UTR act -216.2
Cc1ccccc1-c1nc2cc(N)ccc2o1	aSyn 5UTR act -123
CSc1nn(-c2ccc(C(=O)OCC(=O)NC(=O)NC(C)C)cc2)c(=S)s1	aSyn 5UTR act -69.3
Cc1ccc(-c2cn(-c3ccccc3)c(=S)[nH]2)cc1C	aSyn 5UTR act -94
O=c1c(Cl)c(Nc2cccc(Cl)c2)cnn1-c1nc2ccccc2s1	aSyn 5UTR act -78.1
CCCOc1ccc(C(=O)NNC(=S)NC(=O)c2ccccc2)cc1	none
Cc1ccc(NC(=S)/C(=C(\[O-])c2ccc(F)cc2)[n+]2ccccc2)cc1	aSyn 5UTR act -90.4
CCCCCCCCCCn1ccc(=N)cc1	none
CCCCNc1nc2cccnc2s1	aSyn 5UTR act -78
O=C(Nc1nnc(SCc2ccc(F)cc2)s1)c1ccccn1	none
O=C(COc1ccc(Br)cc1CO)Nc1ccccc1F	aSyn 5UTR act -180.6
CCOc1ccccc1NC(=O)c1nc(S(=O)(=O)Cc2cccc(C)c2)ncc1Cl	none
Cc1nc2ccc(NC(=O)N3CCCCC3)cc2s1	aSyn 5UTR act -106.2
CCCC(=O)NC(c1ccccc1)c1ccc2cccnc2c1O (stereo not drawn)	none
COc1ccccc1NC(=O)c1ccc2c(c1)OCO2	aSyn 5UTR act -125
c1ccc(CSc2nnc(SCc3ccccn3)s2)nc1	aSyn 5UTR act -118
Cc1ccc(Nc2nc(CSc3nnc(-c4ccc(F)cc4)n3C)cs2)cc1	aSyn 5UTR act -144
Cc1oc(-c2ccc(-c3ccccc3)cc2)nc1CN(C)C1CCOC1 (stereo not drawn)	aSyn 5UTR act -113
O=C(N[C@H]1CC1c1ccccc1)c1ccc([N+](=O)[O-])cc1 (stereo partly drawn)	aSyn 5UTR act -106.7
Cc1ccc(N/N=C(\C#N)C(=N)N2CCCCCC2)cc1	aSyn 5UTR act -113
Cc1nn(-c2ccc(N3CCCCC3)nn2)c(C)c1CCC(=O)Nc1cc(F)ccc1F	aSyn 5UTR act -65
COC(=O)c1ccc(COc2ccc3c(c2)CCC3)o1	aSyn 5UTR act -130
Cc1nc2nc(N)nn2c(C)c1C/C=C/c1ccccc1	none
COc1cccc2oc3ccc(C#CC4(N)CCCCC4)cc3c(=O)c12	aSyn 5UTR act -62.3
Cc1ccc(-c2nnc(SCC(C)C)n2C)cc1	aSyn 5UTR act -146
O=C(N/N=C/c1ccccc1O)NC12CC3CC(CC(C3)C1)C2	aSyn 5UTR act -167.5
CCCc1ccc(C(=O)O/N=C(\N)c2ccccn2)cc1	none
O=C(Nc1cccc(NC(=O)c2ccc(-c3ccc(Br)cc3)o2)c1)c1ccco1	aSyn 5UTR act -95
Cn1c(/C=C/c2ccc(Cl)cc2Cl)c([N+](=O)[O-])c(=O)n(C)c1=O	aSyn 5UTR act -204
Cc1ccc(NC(=S)NNC(=O)Nc2ccccc2)cc1	aSyn 5UTR act -131.7
O=C(Nc1nnc(-c2ccc(Cl)cc2)o1)C1CCCCC1	aSyn 5UTR act -80
CC(C)OC(=O)c1ccc(NC(=O)CSc2nc3ncccc3[nH]2)cc1	aSyn 5UTR act -62.1
COc1ccc(OC)c(C(=O)CC2OC(=O)c3ccccc32)c1 (stereo not drawn)	aSyn 5UTR act -70.3
O=C(Nc1ccc(Cl)c(Cl)c1)Nc1nccs1	aSyn 5UTR act -64
Cc1cc(C)c(C#N)c(SCc2nc3ccccc3[nH]2)n1	aSyn 5UTR act -172.6
Cc1noc(C)c1-c1nnc(-c2ccc(OC(F)(F)F)cc2)o1	aSyn 5UTR act -68.9
Nc1[nH]n2c(=O)cc(-c3ccccc3)nc2c1N=Nc1ccccc1	none
CC(C)CCNc1nc(N)c([N+](=O)[O-])c(NCC2CCCO2)n1 (stereo not drawn)	none
COC(=O)c1ccc(NC(=O)c2cccc(C)c2)cc1	aSyn 5UTR act -65
c1cncc(-c2noc(CC3CCCCC3)n2)c1	aSyn 5UTR act -87
Cc1ccc(OCC(=O)c2cc(C)n(CC(F)(F)F)c2C)c([N+](=O)[O-])n1	aSyn 5UTR act -72
CN(C)CCCN(C(=O)c1ccc(S(=O)(=O)N2CCc3ccccc3C2)cc1)c1nc2ccc(F)cc2s1	none
O=C(Nc1ccc(Cl)cc1)C1C2CCCCC21 (stereo not drawn)	aSyn 5UTR act -150.2
CCN1/C(=C2/SC(=S)N(C)C2=O)C=Cc2cc(C)ccc21	aSyn 5UTR act -68.3
CC1CCc2c(C(=O)Nc3ccccn3)csc2C1 (stereo not drawn)	aSyn 5UTR act -116.0
O=C(Nc1ccccc1)c1ccc2c(c1)OCCO2	aSyn 5UTR act -87
Cc1ccccc1Nc1nnc(SCC2CCCCO2)s1 (stereo not drawn)	aSyn 5UTR act -85
CCn1ncc(Br)c1C(=O)Nc1ccc(C(C)C)cc1	aSyn 5UTR act -79
C=CC[n+]1c(-c2ccc(Cl)cc2Cl)csc1Nc1ccc(NC(C)=O)cc1	none
O=C(N/N=C/c1c(O)ccc2ccccc12)c1cccc(C(F)(F)F)c1	none
Cc1cc(NC2CCCC2)n2ncc(-c3ccccc3)c2n1	none
COc1ccc(SC[C@H](CC(C)C)N2CCN(C)CCC2=O)cc1	aSyn 5UTR act -86
CCOc1ccc(NC(=O)c2ccc3nccnc3c2)cc1	aSyn 5UTR act -113.4
N#Cc1c(/N=C/c2ccc(-c3ccccc3C(=O)O)o2)sc2c1CCCC2	aSyn 5UTR act -78
CCn1nc(C)c(C(=O)Nc2cc(Oc3cc(C)cc(C)c3)cc([N+](=O)[O-])c2)c1C	none
COc1ccc(OC)c(NC(=O)c2ccccc2OC(C)=O)c1	aSyn 5UTR act -69
COc1cccc(NC(=O)COC(=O)c2c(F)cccc2Cl)c1	aSyn 5UTR act -148
CC(C)Oc1ccc(CSc2ncn[nH]2)cc1	aSyn 5UTR act -83.8
CCOc1ccc(NC(=O)c2cccc3ccccc23)cc1	aSyn 5UTR act -318.2
CCOc1ccc(NC(=O)c2cc3ccccc3cc2O)cc1	aSyn 5UTR act -201.0
COc1cc(C(=O)Oc2c(CN3CCOCC3)cc(Cl)c3cccnc23)cc(OC)c1OC	none
Cc1ccc(NC(=O)c2ccc(OC(=O)C(C)Oc3ccc(Cl)cc3C)cc2)cc1 (stereo not drawn)	aSyn 5UTR act -127.9
N#C/C(=C\C=C\c1ccccc1)C(=O)NCc1cccnc1	aSyn 5UTR act -70.4
CC(/C=C/c1ccco1)=N\NC(=O)CNc1ccc2ccccc2c1	aSyn 5UTR act -70.1
O=C(Nc1ccc(C2CC2(Cl)Cl)cc1)c1ccccc1Br (stereo not drawn)	aSyn 5UTR act -73
CN(CC(=O)N1CCCCCC1)S(=O)(=O)c1ccccc1	aSyn 5UTR act -67.8
Cc1cc(C)cc(NC(=O)c2cc(C)n(Cc3cccs3)c2C)c1	aSyn 5UTR act -117
O=C(Nc1ccc(NC(=O)C2CC2)nc1)c1ccccc1F	aSyn 5UTR act -95
COc1cccc(NC(=S)N/N=C2/CCCCc3ccccc32)c1	aSyn 5UTR act -178
Cc1nc2ccc(NC(=O)NCCCO)cc2s1	aSyn 5UTR act -64
COc1cc(SC)ccc1C(=O)NCC1CCCCC1	aSyn 5UTR act -67
c1ccc(C[n+]2csc3ccccc32)cc1	aSyn 5UTR act -71.5
